Test systems include HCT-15 colon; HT29 colon; SNB-75 CNS; SNB-19 CNS; U251 CNS; PC-3 prostate; SK-MEL-5 melanoma; UACC-62 melanoma; LOX IMVI melanoma; SK-MEL-28 melanoma.
Common to all, as to assay: NCI-60 one-dose screen, 48 h (100 = growth as untreated, 0 = no growth, -100 = all killed)
Holding throughout (conditions): 10 µM unless noted

About 83,000 compounds went through this panel and 20% of them were active in at least one assay; those are over-represented in the sample as a whole.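 Negative percent growth values reflect cell death: -40 means 40% of the cells present at the start died, and -100 means all died.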 Unmarked numbers belong to inactive results. Activity calls are given as the source filed them. The calls were made as follows: active = growth percent below 10; inactive = the rest.

Turning to `CCN(CC)CCNC(=O)n1cc(-c2ccncc2)c(-c2ccc(Cl)c(OC)c2)n1`, the growth in the test on HCT-15 colon was 96.1%; in the test with HT29 colon it was 59.4%; with SNB-75 CNS, 64.7%; with SNB-19 CNS it was 93%; with U251 CNS it was 90.3%; with PC-3 prostate, 88.2%. Also, the growth is 94.1% in the test with SK-MEL-5 melanoma, 72.5% with UACC-62 melanoma, 92.3% in the test with LOX IMVI melanoma and 90.2% in the test on SK-MEL-28 melanoma.

For `COc1cccc(-c2cc(-c3cccs3)c(C#N)c(=O)[nH]2)c1`, the growth in the test with HCT-15 colon is 97.8%; in the test on HT29 colon, 116%; in the test with SNB-75 CNS it was 98.4%; in the test on SNB-19 CNS, 99.9%; in the test with U251 CNS, 100%; in the test on PC-3 prostate, 103%. For the same compound, the growth with SK-MEL-5 melanoma is 107%; with UACC-62 melanoma it was 96.3%; in the test on LOX IMVI melanoma, 99.5%; with SK-MEL-28 melanoma, 115%.

On to `O=C(NNC(=O)c1cccc(Cl)c1)c1ccccc1`, for which the growth was 114% in the test with HCT-15 colon; 104% with HT29 colon; 99.4% in the test on SNB-75 CNS; 119% with SNB-19 CNS; 100% in the test on U251 CNS; 91.1% with PC-3 prostate. Moreover, the growth with SK-MEL-5 melanoma was 101%; in the test on UACC-62 melanoma it was 123%; in the test with LOX IMVI melanoma, 105%; in the test with SK-MEL-28 melanoma it was 119%.

Take `CCCCCN(CCCCC)C(=O)C(CCC(=O)O)NC(=O)c1ccc(Cl)c(Cl)c1` (stereo not given): the growth was 112% in the test on HCT-15 colon; 109% with HT29 colon; 93.3% with SNB-75 CNS; 112% with SNB-19 CNS; 101% in the test with U251 CNS; 93% with PC-3 prostate. In addition, the growth with SK-MEL-5 melanoma is 90.5%; in the test with UACC-62 melanoma, 98.4%; with LOX IMVI melanoma, 99.9%; in the test with SK-MEL-28 melanoma, 105%.

For `CCOC(=O)C#Cc1c(C(=O)OCC)nnn1[C@@H]1O[C@H](COC(C)=O)[C@@H](OC(C)=O)[C@H]1OC(C)=O`, the growth in the test on HCT-15 colon is 44%; with HT29 colon, 88.9%; in the test with SNB-75 CNS, 95.5%; in the test on SNB-19 CNS, 93%; in the test on U251 CNS, 100%; in the test on PC-3 prostate it was 102%. Also, the growth was 96.6% in the test with SK-MEL-5 melanoma, 93.1% with UACC-62 melanoma, 85.8% with LOX IMVI melanoma and 107% in the test with SK-MEL-28 melanoma.

For the compound `Cc1ccc(NC(=O)c2sc3nc4c(cc3c2N)C(=O)CCC4)cc1Cl`, the growth with HCT-15 colon was 97.3%; with HT29 colon it was 97.5%; in the test with SNB-75 CNS, 110%; with SNB-19 CNS, 114%; with U251 CNS it was 97.9%; with PC-3 prostate, 104%. Also, the growth with SK-MEL-5 melanoma was 102%; in the test on UACC-62 melanoma, 108%; in the test on LOX IMVI melanoma it was 99.2%; in the test on SK-MEL-28 melanoma it was 108%.

Turning to `COc1ccccc1CNCCCN1C(=O)c2ccc3c4c(ccc(c24)C1=O)C(=O)N(CCCOCCCCOCCCN)C3=O`, the growth in the test on HCT-15 colon was -52.7% (active); in the test on HT29 colon, -55% (active); in the test with SNB-75 CNS it was -5.57% (active); with SNB-19 CNS it was -11.1% (active); with U251 CNS, -48.6% (active); with PC-3 prostate, 3.91% (active). Further, the growth is -98.7% (active) with SK-MEL-5 melanoma, -79.8% (active) in the test with UACC-62 melanoma, -34.3% (active) in the test with LOX IMVI melanoma and -4.3% (active) in the test with SK-MEL-28 melanoma.

For the compound `COc1cc(NC(=O)CSc2nc3ccc(Cl)cc3c(=O)n2Cc2ccccc2)cc(OC)c1OC`, the growth is 88.3% with HCT-15 colon; 56.5% in the test with HT29 colon; 53.4% in the test with SNB-75 CNS; 88.3% in the test on SNB-19 CNS; 55.5% in the test with U251 CNS; 71.1% with PC-3 prostate. Moreover, the growth was 45.5% in the test on SK-MEL-5 melanoma, 43.2% in the test on UACC-62 melanoma, 74.5% in the test on LOX IMVI melanoma and 78.2% in the test on SK-MEL-28 melanoma.

Turning to `C=C1C(=O)O[C@H]2[C@H]1CC/C(COC(=O)N[C@@H](Cc1c[nH]c3ccccc13)C(=O)OC)=C\CC[C@@]1(C)O[C@@H]21`, the growth was -12.1% (active) with HCT-15 colon; -29.5% (active) in the test on HT29 colon; 68.7% in the test with SNB-75 CNS; 66.8% in the test on SNB-19 CNS; 25.3% in the test on U251 CNS; 33.3% with PC-3 prostate. Moreover, the growth is 21.8% in the test on SK-MEL-5 melanoma, 27.8% with UACC-62 melanoma, -38.5% (active) in the test on LOX IMVI melanoma and 6.71% (active) in the test on SK-MEL-28 melanoma.

In the case of `CCn1c(Cc2ccccc2Nc2c(Cl)cccc2Cl)nnc1SCC(=O)Nc1cccc(OC)c1`, the growth with HCT-15 colon is 78.9%; in the test on HT29 colon, 68.6%; in the test on SNB-75 CNS, 86.2%; with SNB-19 CNS, 79.4%; in the test with U251 CNS, 86.1%; in the test on PC-3 prostate it was 56.1%. Further, the growth is 91.6% in the test on SK-MEL-5 melanoma, 33.6% in the test with UACC-62 melanoma, 79.9% with LOX IMVI melanoma and 96.4% in the test on SK-MEL-28 melanoma.

Turning to `CC(C)c1ccc(-c2cnc3nonc3n2)cc1`, the growth was 19.3% with HCT-15 colon; 29.8% in the test with HT29 colon; 54.3% in the test on SNB-75 CNS; 40.7% with SNB-19 CNS; 65.9% in the test on U251 CNS; 19.3% with PC-3 prostate. Besides, the growth was 32.5% with SK-MEL-5 melanoma, 14.2% with UACC-62 melanoma, 26.1% with LOX IMVI melanoma and 73.9% in the test with SK-MEL-28 melanoma.

Turning to `CC(C)N(C(=S)SSC(=S)N(C(C)C)C(C)C)C(C)C`, the growth with HCT-15 colon is 97.7%; in the test with HT29 colon, 88.1%; with SNB-75 CNS it was 102%; in the test with SNB-19 CNS, 109%; in the test on U251 CNS, 94.5%; in the test on PC-3 prostate, 86.4%. Also, the growth in the test with SK-MEL-5 melanoma is 109%; in the test with UACC-62 melanoma it was 105%; in the test with LOX IMVI melanoma, 97.1%; in the test with SK-MEL-28 melanoma it was 100%.

Take `CCN(CC)c1ccc(/C=N/NC(=O)c2ccc(S(C)(=O)=O)cc2)c(O)c1`: the growth with HCT-15 colon is 28.5%; with HT29 colon, 21.8%; in the test on SNB-75 CNS, 55.2%; in the test on SNB-19 CNS, 32%; with U251 CNS, 20.6%; with PC-3 prostate, 49.2%. Besides, the growth with SK-MEL-5 melanoma is -2.99% (active); with UACC-62 melanoma it was -18.5% (active); with LOX IMVI melanoma, 9.68% (active); with SK-MEL-28 melanoma, 27.2%.

Regarding `CN(C)CC(=O)c1ccc2cc(Br)c3ccccc3c2c1`, the growth was 62.1% in the test on HCT-15 colon; 9.4% (active) in the test with HT29 colon; 83.7% in the test on SNB-75 CNS; 69.7% with SNB-19 CNS; 53.3% with U251 CNS; 57.2% in the test on PC-3 prostate. Moreover, the growth with SK-MEL-5 melanoma is 83%; with UACC-62 melanoma it was 79.1%; in the test with LOX IMVI melanoma it was 43.6%; in the test with SK-MEL-28 melanoma it was 99.1%.

These data come from PubChem BioAssay (NCI).
